GPR151 activ – activates the human receptor GPR151; Q8TDV0; 650,000 tested, 1% active; PathHunter beta-arrestin GPR151 cells, luminescence; activation, % at 11.2 µM; in the data active means activation above about 4.9%
Target sequence (Q8TDV0 whole entry, looked up): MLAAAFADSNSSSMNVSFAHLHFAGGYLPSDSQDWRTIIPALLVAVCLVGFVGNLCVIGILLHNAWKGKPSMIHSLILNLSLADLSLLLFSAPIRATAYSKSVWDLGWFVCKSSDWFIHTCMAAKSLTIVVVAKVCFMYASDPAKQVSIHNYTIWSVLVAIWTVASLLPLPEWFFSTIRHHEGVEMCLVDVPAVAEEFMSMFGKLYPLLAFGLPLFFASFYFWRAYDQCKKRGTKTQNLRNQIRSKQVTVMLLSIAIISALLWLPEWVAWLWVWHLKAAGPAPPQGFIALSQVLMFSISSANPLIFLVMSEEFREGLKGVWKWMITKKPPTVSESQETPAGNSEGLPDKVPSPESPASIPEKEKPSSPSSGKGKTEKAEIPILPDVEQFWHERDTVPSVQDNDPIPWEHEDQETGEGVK
TEAD-YAP block – TEAD-YAP interaction inhibition; HEK-TIYL cells, TEAD-Gal4/YAP UAS-luciferase luminescence; inhibition, % at 9.12 µM; 640,000 tested, 1.4% active; AID 1259422; in the data active means inhibition above about 32%
MITF primary – human MITF inhibition, primary screen | O75030 | AlphaScreen MITF homodimerization, bead proximity signal | inhibition, % at 2.6 µM | 650,000 tested, 0.91% active | AID 1259374; in the data active means inhibition above about 50%
FBW7 act – activators of human E3 ligase FBW7; AlphaScreen FBW7–phospho-cyclin E peptide binding, activator screen; 650,000 tested, 0.13% active; normalized activity (activation), % at 26.1 µM; Q969H0; in the data active means normalized activity above about 1.9%;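 further: purified mutant Fbw7 with reduced substrate affinity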
Numbers stand for hits; - = inactive; . = no result given. Shown are actives, neighbours in structure and some others; about 3.5% of the full set was active somewhere.

SMILES	GPR151 activ	TEAD-YAP block	MITF primary	FBW7 act
CCCN(CCC)Cc1cn2c(-c3ccc(OC)cc3)nnc2s1	-	-	-	-
CC(=O)Nc1ccc(NC(=O)c2csc(-c3ccc(C(=O)NC4CC4)cc3)n2)cc1	-	-	-	-
CCOc1ccc(/C=c2\sc3nc(=O)c(C)nn3c2=O)cc1OC	-	-	-	-
O=C(CSc1nnc(-c2c[nH]c3ccccc23)o1)c1nnc(-c2ccccc2)o1	-	-	-	-
Cc1cc(C)nc(SCC(=O)Nc2nc3ccccc3s2)n1	-	-	-	-
COc1ccc(COC(=O)C2=C(C)NC3=C(C(=O)CC(C)(C)C3)C2c2ccc(O)c(OC)c2)cc1 (centres undefined)	-	-	-	-
Cn1c2ccncc2c2cc([N+](=O)[O-])ccc21	-	76	-	-
Cc1ccc(-c2cnn(-c3ccc(C(=O)O)cc3)c2)cc1	-	42.4	-	-
CC(C)c1ccc(C2/C(=C(/O)c3ccc([N+](=O)[O-])cc3)C(=O)C(=O)N2CCCCCC(=O)O)cc1 (centres undefined)	-	-	-	-
Cc1ccc(OCCCCCNCCO)cc1	-	-	-	-
COc1cccc(CN2CCN(Cc3cccs3)C(CCO)C2)c1 (centres undefined)	-	-	-	-
COCCn1c(SCC(=O)Nc2ccc(OC)cc2)nnc1-c1ccc(Cl)cc1	-	-	-	-
O=C(Nc1cc(=O)n(-c2c(Cl)cc(Cl)cc2Cl)[nH]1)c1cccc([N+](=O)[O-])c1	-	-	-	-
O=C(Nc1cccnc1Cl)c1cnn2c(C(F)(F)F)cc(-c3cccs3)nc12	-	-	-	-
COc1cc(N2CCOCC2)ccc1/C=C1\C(=O)NC(=O)N(Cc2ccco2)C1=O	-	-	66	-
Cc1oc2cc(O)cc(O)c2c(=O)c1-c1ccc2c(c1)OCCCO2	-	43	-	-
O=C(Nc1cccc(I)c1)c1ccc(Cl)c([N+](=O)[O-])c1	-	33	-	-
CCOC(=O)/C(=C/c1ccc(Br)cc1)c1nnc(N)s1	-	39.9	-	-
CC(=O)Nc1ccc(Nc2ncnc3nc(N4CCc5ccccc5C4)[nH]c23)cc1	-	-	-	-
COc1ccc(S(=O)(=O)NNC(=O)c2cc3c(s2)CCC(C)C3)cc1 (centres undefined)	-	-	-	-
C=CCSc1nnc(NC(=O)COc2ccc3ccccc3c2)s1	-	-	-	-
Cc1nc2cc(N3CCN(C)CC3)c(NC(=O)C3CC3)cc2c(=O)n1Cc1ccccc1	-	34	-	-
C/C(=N\NC(N)=S)c1ccc([N+](=O)[O-])cc1	-	35.9	-	-
Cc1cc2c(N3CCN(Cc4ccc5c(c4)OCO5)CC3)ncnc2s1	-	45	-	-
c1ccc(COc2ccc(CN3CCOCC3)cc2)cc1	-	71	-	-
SMILES	GPR151 activ	TEAD-YAP block	MITF primary	FBW7 act
Cc1ccc2nc(-c3cccc(N)c3)[nH]c2c1	-	60	-	-
O=S(=O)(O)c1cc(I)c(O)c2ncccc12	-	-	122.8	-
CN(c1ccccc1)c1ccc(C2NN=C(c3ccccc3)S2)cc1 (centres undefined)	-	-	-	2.1
N#Cc1nc(COc2ccc(Br)cc2)oc1NCc1ccco1	-	-	-	22.9
COc1cc(NC(=O)c2csc(N3CCN(Cc4ccc5c(c4)OCO5)CC3)n2)cc(OC)c1OC	-	41	-	-
O=C(Nc1cccc(O)c1)c1ccc([N+](=O)[O-])cc1Cl	-	73	-	-
O=C(Nc1ccccc1)C1=C(c2ccccc2)S(=O)(=O)CCS1(=O)=O	-	81	-	-
CCCOc1ccc(C2C(C(=O)OC)=CN(CCOC)C=C2C(=O)OC)cc1	-	-	-	2.1
CCOC(=O)c1sc2nccc(N(C)C)c2c1N	-	-	-	-
NC(=O)c1ccccc1Nc1ccnc(Nc2ccc(N3CCOCC3)cc2)c1	-	-	-	-
c1ccc(-n2cnc3c(NC4CC4)nc(N4CCOCC4)nc32)cc1	-	52	-	-
CC1=C(C(=O)Nc2cccc(F)c2)C(c2cccs2)C2=C(CC(C)(C)CC2=O)N1 (centres undefined)	-	58.3	-	-
CCNc1nc(C)cc(NCc2cccc(C(F)(F)F)c2)n1	-	-	-	-
FC(F)(F)Oc1cccc(-c2nccc(NCc3cccc(C(F)(F)F)c3)n2)c1	-	49.5	-	-
CCOC(=O)C1CCCN(C(=O)c2cc3c(-c4cccc(OC)c4)nn(C)c3s2)C1 (centres undefined)	-	38	-	-
COc1cccc(Nc2nnc(SCC(=O)NNC(=O)C3CC3)s2)c1	-	-	-	-
COc1cccc(NC(=O)c2sc(NC(=O)/C=C/c3ccccc3)nc2C)c1	-	55	-	-
O=C(CCC/C=C\C[C@@H]1[C@@H](/C=C/[C@@H](O)CCc2ccccc2)[C@H](O)C[C@@H]1O)NC(CO)CO	-	.	-	.
CC1=C(C#N)C(c2cc(Cl)ccc2OC(F)F)C(C#N)=C(C)N1	-	44	-	-
O=C(NNc1ccc(C(F)(F)F)cc1[N+](=O)[O-])c1ccccc1	-	-	-	-
COc1ccc(NC(=O)CCS(=O)(=O)Cc2ccccc2)c([N+](=O)[O-])c1	-	58.2	-	-
COc1ccc(CCNC(=O)C(=O)NCCC(C)C)cc1OC	-	-	-	-
CC(NC(=O)c1cc(COc2ccc3ncccc3c2)on1)c1ccc(F)cc1 (centres undefined)	-	38	-	-
O=C1/C(=C\c2ccc3c(c2)OCO3)C2=C(C(=O)N(c3ccccc3)C2c2ccc(Br)cc2)N1c1ccccc1 (centres undefined)	-	-	-	-
O=Cc1s/c(=N\S(=O)(=O)c2ccccc2)n(CCCCl)c1Cl	-	45	-	-
SMILES	GPR151 activ	TEAD-YAP block	MITF primary	FBW7 act
COc1ccc(-c2nnc3n2N=C(c2ccc(O)c(O)c2)CS3)cc1	-	50	-	-
COCCNc1ncnc2ccccc12	-	-	-	-
O=C1CCCC2=C1C(c1ccc(Br)cc1)Nc1ccc(C(=O)c3ccccc3)cc1N2 (centres undefined)	-	51	-	-
c1ccc(-n2cnc3c(NC4CC4)nc(N4CCN(c5ccccn5)CC4)nc32)cc1	-	37	-	-
C[C@H]1C(=O)N(C)CCN1C(=O)c1cc(COc2cccc3cnccc23)on1	-	36	-	-
COc1cc(/C=N\Nc2nc(-c3cccc([N+](=O)[O-])c3)cs2)ccc1O	-	-	-	-
Cc1ccc(-n2ncc3c(N4CCCCC4)ncnc32)cc1C	-	73.4	-	-
CC(C)COc1ccc(C(=O)Nc2sc3c(c2C(=O)O)CC(C)(C)OC3)cc1	-	-	-	-
COCCNc1ccnc2c(-c3ccc(F)c(Cl)c3)cnn12	-	-	-	1.9
CCC(C(=O)Nc1ccc(F)cc1F)n1c2ccccc2c2nc(=O)cc(C)n21 (centres undefined)	-	-	-	-
O=C(N/N=C/c1ccccc1O)c1cccc2cc[nH]c12	-	81	-	-

Screening results deposited in PubChem by The Scripps Research Institute Molecular Screening Center.
